# Experimental data reported in the supplement of paper PMC10849652.
# Targets with a hit are over-represented here; the source holds about 7,900 in all. About 0.6% of all pairs of compound and target were hits. A number with no mark means an inactive call.
# Legend:
# Experiment in all cases: log2 fold change, soluble protein after heating vs DMSO (PISA); higher = thermal stabilisation; K562 cells, 10 uM, 30 min; active = over 0.2 and 3.5 SD of the protein, either way, in both replicates (recomputed)
# erlotinib = compound: C#Cc1cccc(Nc2ncnc3cc(OCCOC)c(OCCOC)cc23)c1 [erlotinib]
# Outline: (§1)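 K562 cells at 2×10^6 cells/mL were treated for 30 min with 10 μM compound, and aliquots were heated for 3 min over 48°C-58°C before pooling. Extraction used PBS with 0.5% NP-40 at 4°C, and soluble protein was the supernatant after 21,000xg for 90 min, measured by TMTpro 16plex LC-MS/MS with channel sums equalised. Thermal stability values, relative to control samples and from duplicates, are log2 fold changes.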
# [1] = compound: C/C(=N\NC(=O)C1=CC(=CC=C1)S(=O)(=O)N2CCOCC2)/C3=C(C=CC(=C3)Cl)O
# Outline: as §1
# [2] = compound: C1=CC(=C(C=C1Cl)C2=NC3=NC=CN=C3C(=N2)NC4=CC=NC=C4)F
# Outline: as §1
# [3] = compound: C1=CC(=CC=C1C2=NC3=C(N2)C=C(C=C3)C(=O)N)OC4=CC=C(C=C4)Cl
# Outline: as §1
# [4] = compound: C1=CC2=C(C=CC(=C2)/C=C\3/C(=O)NC(=NCC4=CC=CS4)S3)N=C1
# Outline: as §1
# [5] = compound: C1=CC2=NC=CN=C2C=C1/C=C/3\C(=O)NC(=O)S3
# Outline: as §1
# [6] = compound: C1=CC=C(C=C1)C2=NC(=C(N2)C3=CC=NC=C3)C4=CC(=C(C=C4)Cl)O
# Outline: as §1
# [7] = compound: C1=CC=C2C(=C1)C3=NNC4=CC=CC(=C43)C2=O
# Outline: as §1
# [8] = compound: C1CCN(C1)C(=O)NC2=CC=CC(=C2)NC3=NC=C(C(=N3)NCCC4=CN=CN4)Br
# Outline: as §1
# [9] = compound: C1CN(CCC1(CC2=CC=C(C=C2)Cl)N)C3=NC=NC4=C3C=CN4
# Outline: as §1
# Chain of UniProt O43665 (O43665 whole entry, looked up): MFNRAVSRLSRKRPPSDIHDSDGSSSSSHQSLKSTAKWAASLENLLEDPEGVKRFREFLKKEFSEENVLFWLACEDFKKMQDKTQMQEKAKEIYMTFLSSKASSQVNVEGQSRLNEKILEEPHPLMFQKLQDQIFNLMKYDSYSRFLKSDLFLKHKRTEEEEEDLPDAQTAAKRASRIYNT
# Chain of UniProt P43003 (P43003 whole entry, looked up): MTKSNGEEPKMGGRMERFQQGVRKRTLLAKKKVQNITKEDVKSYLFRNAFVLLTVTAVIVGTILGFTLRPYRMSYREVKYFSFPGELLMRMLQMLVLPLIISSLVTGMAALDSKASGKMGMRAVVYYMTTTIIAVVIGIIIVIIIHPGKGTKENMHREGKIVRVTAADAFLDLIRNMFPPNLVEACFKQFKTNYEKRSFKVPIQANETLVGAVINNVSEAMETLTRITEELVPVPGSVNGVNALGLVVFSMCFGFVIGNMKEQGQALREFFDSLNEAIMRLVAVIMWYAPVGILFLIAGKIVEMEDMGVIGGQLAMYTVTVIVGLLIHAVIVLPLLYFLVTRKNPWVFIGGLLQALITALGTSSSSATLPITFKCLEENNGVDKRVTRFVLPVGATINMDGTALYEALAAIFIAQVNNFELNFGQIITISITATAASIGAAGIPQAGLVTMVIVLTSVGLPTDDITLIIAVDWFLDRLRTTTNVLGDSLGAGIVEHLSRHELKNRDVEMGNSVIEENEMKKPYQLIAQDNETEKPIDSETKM
# Chain of UniProt Q9BVS4 (Q9BVS4 whole entry, looked up): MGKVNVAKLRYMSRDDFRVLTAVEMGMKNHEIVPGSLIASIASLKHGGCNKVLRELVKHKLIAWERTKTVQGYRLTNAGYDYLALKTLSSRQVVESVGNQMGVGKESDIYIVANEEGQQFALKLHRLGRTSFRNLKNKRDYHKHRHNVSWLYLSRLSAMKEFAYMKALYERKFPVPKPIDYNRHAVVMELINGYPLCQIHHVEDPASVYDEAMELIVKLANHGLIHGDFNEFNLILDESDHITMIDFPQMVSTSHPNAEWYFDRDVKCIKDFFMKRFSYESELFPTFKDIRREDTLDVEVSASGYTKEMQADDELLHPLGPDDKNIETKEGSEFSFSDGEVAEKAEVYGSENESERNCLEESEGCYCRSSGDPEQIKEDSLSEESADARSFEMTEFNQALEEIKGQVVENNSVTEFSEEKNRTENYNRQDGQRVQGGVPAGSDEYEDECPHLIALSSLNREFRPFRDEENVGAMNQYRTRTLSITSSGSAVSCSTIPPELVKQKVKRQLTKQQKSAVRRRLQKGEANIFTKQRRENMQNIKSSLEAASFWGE
# Chain of UniProt Q96DX4 (Q96DX4 whole entry, looked up): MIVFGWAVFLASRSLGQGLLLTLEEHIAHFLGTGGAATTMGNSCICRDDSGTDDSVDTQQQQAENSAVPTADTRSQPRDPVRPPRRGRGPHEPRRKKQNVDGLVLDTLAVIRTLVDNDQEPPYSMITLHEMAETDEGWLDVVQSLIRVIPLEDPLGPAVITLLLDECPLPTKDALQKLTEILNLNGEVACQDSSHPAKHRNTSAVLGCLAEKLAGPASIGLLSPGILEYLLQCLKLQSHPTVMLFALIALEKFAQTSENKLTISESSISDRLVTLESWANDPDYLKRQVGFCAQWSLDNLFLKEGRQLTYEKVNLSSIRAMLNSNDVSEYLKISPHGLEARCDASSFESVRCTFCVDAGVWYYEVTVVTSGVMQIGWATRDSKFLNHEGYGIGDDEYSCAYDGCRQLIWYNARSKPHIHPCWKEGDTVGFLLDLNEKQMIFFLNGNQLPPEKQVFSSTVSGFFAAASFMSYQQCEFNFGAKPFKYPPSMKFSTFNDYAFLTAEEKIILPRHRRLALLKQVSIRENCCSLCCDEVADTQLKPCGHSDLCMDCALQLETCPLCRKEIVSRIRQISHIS
# Chain of UniProt O43819 (O43819 whole entry, looked up): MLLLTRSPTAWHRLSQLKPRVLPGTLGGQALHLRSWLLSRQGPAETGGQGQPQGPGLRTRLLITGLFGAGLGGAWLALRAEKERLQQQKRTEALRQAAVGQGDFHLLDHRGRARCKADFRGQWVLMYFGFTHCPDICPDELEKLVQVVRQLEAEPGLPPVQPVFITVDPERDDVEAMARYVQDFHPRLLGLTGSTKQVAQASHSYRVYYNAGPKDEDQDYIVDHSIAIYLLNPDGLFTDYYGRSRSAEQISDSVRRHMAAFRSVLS
# Chain of UniProt Q13464 (Q13464 whole entry, looked up): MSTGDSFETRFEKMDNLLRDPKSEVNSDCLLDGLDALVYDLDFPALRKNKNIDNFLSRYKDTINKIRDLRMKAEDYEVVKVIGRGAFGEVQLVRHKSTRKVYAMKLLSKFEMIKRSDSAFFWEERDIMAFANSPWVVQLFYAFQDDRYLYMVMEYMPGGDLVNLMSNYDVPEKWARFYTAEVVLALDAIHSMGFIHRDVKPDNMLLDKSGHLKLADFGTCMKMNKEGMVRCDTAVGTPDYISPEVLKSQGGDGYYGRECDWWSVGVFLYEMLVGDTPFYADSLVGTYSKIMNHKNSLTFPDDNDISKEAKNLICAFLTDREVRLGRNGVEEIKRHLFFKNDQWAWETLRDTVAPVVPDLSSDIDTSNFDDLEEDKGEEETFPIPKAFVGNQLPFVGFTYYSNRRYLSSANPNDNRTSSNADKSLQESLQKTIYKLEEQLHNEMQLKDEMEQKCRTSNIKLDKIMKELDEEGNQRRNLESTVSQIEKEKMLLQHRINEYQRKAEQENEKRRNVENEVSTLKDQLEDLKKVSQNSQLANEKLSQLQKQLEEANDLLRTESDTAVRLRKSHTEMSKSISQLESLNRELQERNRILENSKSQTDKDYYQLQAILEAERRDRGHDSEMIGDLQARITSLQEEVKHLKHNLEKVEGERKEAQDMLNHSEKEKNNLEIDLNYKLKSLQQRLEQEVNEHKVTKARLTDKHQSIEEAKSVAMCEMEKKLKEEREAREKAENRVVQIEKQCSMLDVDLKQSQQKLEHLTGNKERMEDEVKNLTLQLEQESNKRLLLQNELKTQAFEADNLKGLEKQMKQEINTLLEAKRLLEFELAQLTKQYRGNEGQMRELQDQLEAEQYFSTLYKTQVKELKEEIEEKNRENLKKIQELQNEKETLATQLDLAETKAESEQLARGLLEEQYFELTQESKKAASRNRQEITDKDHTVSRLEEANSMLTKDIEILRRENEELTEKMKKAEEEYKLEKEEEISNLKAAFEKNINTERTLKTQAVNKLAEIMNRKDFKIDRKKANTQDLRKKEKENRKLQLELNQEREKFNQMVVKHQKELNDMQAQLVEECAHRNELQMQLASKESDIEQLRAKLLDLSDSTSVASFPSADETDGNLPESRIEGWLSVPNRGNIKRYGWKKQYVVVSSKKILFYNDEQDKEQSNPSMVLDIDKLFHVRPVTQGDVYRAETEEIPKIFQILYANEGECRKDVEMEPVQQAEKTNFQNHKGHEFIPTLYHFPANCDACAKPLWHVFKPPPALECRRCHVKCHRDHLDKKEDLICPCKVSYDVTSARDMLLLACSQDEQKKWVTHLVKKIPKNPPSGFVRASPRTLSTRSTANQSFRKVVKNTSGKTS
# Chain of UniProt Q8WXD2 (Q8WXD2 whole entry, looked up): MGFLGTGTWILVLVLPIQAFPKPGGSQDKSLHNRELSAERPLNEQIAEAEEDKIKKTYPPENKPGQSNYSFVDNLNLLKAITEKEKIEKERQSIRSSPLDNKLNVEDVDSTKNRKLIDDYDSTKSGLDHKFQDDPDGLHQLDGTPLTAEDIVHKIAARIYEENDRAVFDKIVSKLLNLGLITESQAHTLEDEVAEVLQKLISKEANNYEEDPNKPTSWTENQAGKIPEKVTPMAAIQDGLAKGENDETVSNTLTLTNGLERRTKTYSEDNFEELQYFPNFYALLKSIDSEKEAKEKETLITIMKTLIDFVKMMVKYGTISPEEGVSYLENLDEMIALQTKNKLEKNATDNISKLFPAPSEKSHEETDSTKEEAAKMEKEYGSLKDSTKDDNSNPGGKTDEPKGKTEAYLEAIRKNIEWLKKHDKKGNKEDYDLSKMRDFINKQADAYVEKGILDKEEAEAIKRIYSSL
# Chain of UniProt P11233 (P11233 whole entry, looked up): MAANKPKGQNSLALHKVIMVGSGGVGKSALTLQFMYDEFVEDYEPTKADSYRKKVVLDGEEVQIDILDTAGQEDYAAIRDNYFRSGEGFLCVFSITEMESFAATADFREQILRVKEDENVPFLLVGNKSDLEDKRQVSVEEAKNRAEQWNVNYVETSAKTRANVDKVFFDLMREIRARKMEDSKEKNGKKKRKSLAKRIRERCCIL
Target,log2 fold change (erlotinib),log2 fold change [1],log2 fold change [2],log2 fold change [3],log2 fold change [4],log2 fold change [5],log2 fold change [6],log2 fold change [7],log2 fold change [8],log2 fold change [9]
SFXN5 (UniProt Q8TD22),-0.077,0.09,-0.02,0.082,-0.003,0.023,0.081,-0.001,-0.066,-0.045
RIOK2 (UniProt Q9BVS4),-0.081,-0.064,-0.149,0.097,-0.043,-0.055,-0.01,0.055,0.035,-0.209
SEC16A isoform 5 (UniProt O15027),0.126,-0.143,-0.064,0.015,0.153,-0.018,0.044,0.069,0.06,0.017
SLC1A3 (UniProt P43003),0.025,0.017,0.194,0.053,-0.169,0.001,0.007,0.012,0.05,0.163
SLBP (UniProt Q14493),0.006,0.03,-0.058,0.019,-0.111,0.035,0.005,0.008,0.008,-0.039
RETREG3 (UniProt Q86VR2),0.004,0.072,0.037,0.031,-0.053,0.07,0.062,-0.087,-0.029,0.032
RSPRY1 (UniProt Q96DX4),0.028,0.079,0.016,0.041,0.017,-0.042,-0.006,-0.026,-0.014,0.033
RPL31 (UniProt P62899),-0.145,-0.174,-0.444,0.055,-0.052,-0.02,-0.047,-0.011,0.087,-0.215
SCD (UniProt O00767),0.022,-0.256,0.143,-0.008,0.024,0.04,-0.059,-0.006,0.126,0.023
RHOA (UniProt P61586),0.028,-0.029,0.012,-0.052,-0.094,-0.161,0.114,0.018,-0.05,0.01
RALA (UniProt P11233),0.087,-0.005,0.033,-0.05,0.005,0.056,-0.076,-0.045,-0.066,0.104
REL (UniProt Q04864),0.076,-0.013,-0.007,0.003,0.024,-0.037,-0.029,-0.013,-0.082,0.01
SCG3 (UniProt Q8WXD2),-0.076,0.141,0.023,0.088,0.09,-0.015,0.103,-0.094,-0.05,0.036
SEC31A (UniProt O94979),0.049,0.023,0.006,-0.025,0.094,0.016,-0.045,0.023,-0.06,-0.025
SCAMP2 (UniProt H3BUB6),0.182,-0.331,-0.143,0.039,0.372,-0.163,-0.281,-0.143,0.218,-0.003
RBM22 (UniProt Q9NW64),-0.013,-0.037,-0.061,-0.009,-0.117,0.038,-0.084,-0.051,0,0.121

Target,log2 fold change (erlotinib),log2 fold change [1],log2 fold change [2],log2 fold change [3],log2 fold change [4],log2 fold change [5],log2 fold change [6],log2 fold change [7],log2 fold change [8],log2 fold change [9]
SETMAR (UniProt Q53H47),0.004,-0.044,0.046,-0.018,0.133,-0.029,-0.01,0.008,-0.031,-0.248
RABGAP1L isoform 3 (UniProt Q5R372),0.087,0.052,0.161,-0.021,0.029,0.033,-0.001,0.035,0.004,0.007
RAC1 (UniProt P63000),-0.066,-0.062,-0.003,0.053,-0.194,0.015,0.048,-0.05,0.017,0.005
RAB3IL1 (UniProt E9PK89),-0.238,-0.055,0.116,-0.001,0.058,0.104,-0.028,0.197,-0.162,0.004
RETSAT (UniProt Q6NUM9),0.044,-0.149,0.132,0.502 (active),0.052,0.002,0.056,0.144,-0.126,0.194
SCO2 (UniProt O43819),0.092,0.012,0.055,0.048,0.243,-0.054,0.017,0.163,-0.042,0.101
SAMSN1 isoform 3 (UniProt Q9NSI8),0.027,0.012,-0.006,0.001,0.037,0.021,-0.009,-0.022,0.007,-0.114
ROCK2 (UniProt O75116),0.05,0.02,0.031,0.003,0.158,0.126,-0.009,-0.071,0.036,0.099
RPS6KA1 isoform 2 (UniProt Q15418),-0.032,0.104,-0.082,0.107,0.034,0.039,-0.135,-0.377 (active),-0.093,0.023
RGS10 (UniProt O43665),-0.044,0.048,0.076,0.009,-0.03,0.002,0.073,-0.015,-0.069,0.036
ROCK1 (UniProt Q13464),0.049,-0.025,0.042,-0.007,0.199,0.027,-0.007,-0.018,0.032,0.205
RFC3 (UniProt P40938),-0.04,0.108,0.033,0.005,0.066,0.007,0.046,0.046,-0.06,0.054
SGPL1 (UniProt O95470),-0.038,-0.019,-0.088,-0.047,0.05,-0.029,0.01,-0.001,-0.035,-0.145
SH3GL1 (UniProt Q99961),0.024,0.068,0.013,0.003,0.058,0.022,0.019,0.004,-0.047,-0.045
RCOR1 (UniProt Q9UKL0),0.033,0.069,-0.043,-0.056,0.134,-0.013,0.076,-0.011,-0.006,-0.043
